HCV NS3h FP – blocks HCV NS3 helicase binding to DNA; NS3h Cy5-dT15 DNA binding, fluorescence polarization; inhibition, % at 100 µM; 16,000 compounds, 1.6% hits; AID 687043;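 active = inhibition above the average over every tested compound plus 3 SD, cut at about 40% in these data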
Cy5 interf NS3h – Cy5 fluorescence interference, HCV helicase counter-screen; Cy5-dT15 DNA with NS3h; actives lie on both sides; signal over control mean, under 1 quenches; fluorescence interference ratio at 100 µM; 16,000 compounds, 6% hits;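 active = compound fluorescence over control fluorescence at most 0.8, a quencher, or at least a set upper limit, an enhancer; inactive = ratio between 0.8 and the set upper limit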
Starred values were filed as active, the others as inactive. In the library only some 6.9% were active in any assay of this set; here they are far more common.

How did COc1ccc(S(=O)(=O)N(CC(=O)Nc2ccc(Br)cc2)c2ccc(C)cc2)cc1OC do in these assays?
HCV NS3h FP: 17; Cy5 interf NS3h: 0.68*

Results for COCCN1C(=O)/C(=C/c2ccc3c(c2)OCO3)SC1=S ?
HCV NS3h FP: 20; Cy5 interf NS3h: 1

How did O=C(Nc1cccc(-c2nc3cc(Cl)ccc3o2)c1)c1ccc2c(c1)OCCO2 do in these assays?
HCV NS3h FP: 11; Cy5 interf NS3h: 0.71*

Results for CCCCn1c(CN2C(=O)c3ccccc3C2=O)nc2ccccc2c1=O ?
HCV NS3h FP: -2; Cy5 interf NS3h: 1

Results for O=C(O)c1ccccc1-c1ccccc1/C=N\O ?
HCV NS3h FP: 3; Cy5 interf NS3h: 1.1

How did Nc1nonc1-n1nnc(CN2CCOCC2)c1CN1CCOCC1 do in these assays?
HCV NS3h FP: 11; Cy5 interf NS3h: 1.1

How did C/C(=N\NC(=O)Nc1ccccc1)C1CC1 do in these assays?
HCV NS3h FP: -2; Cy5 interf NS3h: 1

Results for COc1ccc(OC)c(N(CC(=O)NCCc2ccc(OC)c(OC)c2)S(=O)(=O)c2ccc(OC)c(OC)c2)c1 ?
HCV NS3h FP: 7; Cy5 interf NS3h: 1

What do the screens show for `O=C(NCCNc1ccc([N+](=O)[O-])cc1)c1cccc(Br)c1`?
HCV NS3h FP: 20; Cy5 interf NS3h: 1

How did O=C1NC(=S)N/C1=C\c1ccccc1 do in these assays?
HCV NS3h FP: 16; Cy5 interf NS3h: 1.2*

What do the screens show for `COc1cccc(N2C(=O)C(=O)C(=C(O)c3ccccc3)C2c2ccc(OC)c(OC)c2)c1` (stereo not given)?
HCV NS3h FP: -15; Cy5 interf NS3h: 1

Results for COc1ccc2c(=O)cc(C(Cl)(Cl)Cl)oc2c1 ?
HCV NS3h FP: 15; Cy5 interf NS3h: 0.65*

What do the screens show for `COc1ccc(N(Cc2ccc(C(=O)NCc3ccccc3OC)cc2)S(=O)(=O)c2ccccc2)cc1`?
HCV NS3h FP: 20; Cy5 interf NS3h: 0.69*

How did O=C1/C(=C/c2cccc(O)c2)SC(=S)N1c1ccc(Cl)cc1 do in these assays?
HCV NS3h FP: 7; Cy5 interf NS3h: 0.99

What do the screens show for `O=C1CC(O)(C(F)(F)C(F)F)Oc2ccc(Cl)cc21` (stereo not given)?
HCV NS3h FP: 18; Cy5 interf NS3h: 1.1

What do the screens show for `O=C1c2ccccc2NC(c2ccc3c(c2)OCO3)N1c1ccc(F)cc1` (stereo not given)?
HCV NS3h FP: 13; Cy5 interf NS3h: 1.1

What do the screens show for `N#C/C(=C\c1ccc(-c2ccc(Cl)cc2)o1)C(=O)Nc1cccc2ncccc12`?
HCV NS3h FP: -42; Cy5 interf NS3h: 0.55*

What do the screens show for `CCOc1ccccc1/C=C1/C(=O)NN(c2ccc(C)c(C)c2)C1=O`?
HCV NS3h FP: 16; Cy5 interf NS3h: 0.91

What do the screens show for `O=C(O)c1ccccc1NC1=C(Cl)C(=O)N(c2ccc(Br)cc2)C1=O`?
HCV NS3h FP: 8; Cy5 interf NS3h: 1

How did O=C(COc1ccc2ccc(=O)oc2c1)c1ccc(-c2ccccc2)cc1 do in these assays?
HCV NS3h FP: 33; Cy5 interf NS3h: 0.95

How did O=[N+]([O-])c1cccc(-c2ccc(CO)o2)c1 do in these assays?
HCV NS3h FP: -3; Cy5 interf NS3h: 0.95

What do the screens show for `Cc1ccc(S(=O)(=O)OCP(=O)(c2ccccc2)c2ccccc2)cc1`?
HCV NS3h FP: 9; Cy5 interf NS3h: 0.77*

How did CC1C(c2ccccc2)NC(c2ccccc2)C(C)C1(O)c1ccccc1 (stereo not given) do in these assays?
HCV NS3h FP: 4; Cy5 interf NS3h: 0.68*

Results for O=C(CSc1nnc(Cc2ccccc2)o1)c1ccc(Cl)cc1 ?
HCV NS3h FP: 14; Cy5 interf NS3h: 1

How did O=c1[nH]c(=O)n(-c2ccc(Br)cc2)c(O)c1C=C1C=CC=N1 do in these assays?
HCV NS3h FP: -2; Cy5 interf NS3h: 0.83

Results for COc1ccccc1C=C1C(=O)c2ccccc2C1=O ?
HCV NS3h FP: 26; Cy5 interf NS3h: 0.99

Results for CCOC(=O)C1=C(c2ccccc2)N=c2s/c(=C\c3ccc(O)c(OC)c3)c(=O)n2C1c1ccccc1OC (stereo not given) ?
HCV NS3h FP: 23; Cy5 interf NS3h: 0.99

What do the screens show for `COc1cc(/C=C2\SC(=S)N(CC(C)C)C2=O)ccc1O`?
HCV NS3h FP: 17; Cy5 interf NS3h: 0.8*

Results for COc1cc(NC(C)=O)c(Cl)cc1NC(=O)c1ccccc1 ?
HCV NS3h FP: 4; Cy5 interf NS3h: 1

What do the screens show for `CCOC(=O)c1sc(NC(=O)c2cncc(Br)c2)nc1C`?
HCV NS3h FP: -15; Cy5 interf NS3h: 1.1

How did Cc1ccc(N2CCN(C(=O)Nc3ccc(Cl)cc3)CC2)cc1 do in these assays?
HCV NS3h FP: -7; Cy5 interf NS3h: 0.98

How did COc1cc(NC(=O)C(F)(F)F)c(Cl)cc1NC(=O)c1ccccc1 do in these assays?
HCV NS3h FP: 43*; Cy5 interf NS3h: 0.93

What do the screens show for `COc1ccccc1NC(=O)CN1C(=O)/C(=C\c2cc(OC)c(OC)c(OC)c2)SC1=S`?
HCV NS3h FP: -2; Cy5 interf NS3h: 1

Results for O=C(N/N=C/c1cccc([N+](=O)[O-])c1)c1cncc(Br)c1 ?
HCV NS3h FP: 7; Cy5 interf NS3h: 1

Results for CN1C(=O)/C(=C\c2ccsc2)SC1=S ?
HCV NS3h FP: 36; Cy5 interf NS3h: 0.69*

Results for C=CCOc1ccc(/C=C2\SC(=S)N(c3ccc(OC)cc3)C2=O)cc1OC ?
HCV NS3h FP: 14; Cy5 interf NS3h: 0.73*

What do the screens show for `CC1=CC(C)(C)N(Cc2ccc([N+](=O)[O-])cc2)c2cc(C)ccc21`?
HCV NS3h FP: 6; Cy5 interf NS3h: 0.97

What do the screens show for `O=C1c2ccccc2NC(c2c(Cl)cccc2Cl)N1Cc1ccco1` (stereo not given)?
HCV NS3h FP: 12; Cy5 interf NS3h: 0.98

How did Nc1cccc(NC(=O)c2ccco2)c1 do in these assays?
HCV NS3h FP: -3; Cy5 interf NS3h: 0.96

What do the screens show for `COc1ccc(NC(=O)CN(c2cccc([N+](=O)[O-])c2)S(=O)(=O)c2ccccc2)c(OC)c1`?
HCV NS3h FP: 28; Cy5 interf NS3h: 0.7*

What do the screens show for `CC(C)c1ccc(/C=C2\SC(=S)N(C3CCS(=O)(=O)C3)C2=O)cc1` (stereo not given)?
HCV NS3h FP: -1; Cy5 interf NS3h: 0.95

How did COc1ccc(-n2cnc3cc(Nc4nnc(C)c5ccccc45)ccc32)cc1 do in these assays?
HCV NS3h FP: 5; Cy5 interf NS3h: 0.74*

How did COC(=O)C1=C(C(=O)OC)SC(=C2C(=S)C(C)(C)N(C(=O)c3cccc(F)c3)c3c(OC)cccc32)S1 do in these assays?
HCV NS3h FP: 6; Cy5 interf NS3h: 1.1

What do the screens show for `CC1=NN(C(=O)c2cccc([N+](=O)[O-])c2)C(O)(c2ccc(Br)cc2)C1` (stereo not given)?
HCV NS3h FP: 1; Cy5 interf NS3h: 1

Results for O=C(Cc1ccccc1)Nc1ccc(C(=O)Nc2nccs2)cc1 ?
HCV NS3h FP: 21; Cy5 interf NS3h: 0.68*

What do the screens show for `O=C(Nc1c(C(=O)N2CCCCCC2)cnn1-c1ccccc1)c1cccc(F)c1`?
HCV NS3h FP: 31; Cy5 interf NS3h: 1.3*

What do the screens show for `CCCN(CCC)C(=O)c1ccccc1NC(=O)c1ccccc1Cl`?
HCV NS3h FP: -12; Cy5 interf NS3h: 1

What do the screens show for `CCC1CCCCN1C(=O)c1cnn2c(C(F)(F)F)cc(-c3ccc(C)cc3)nc12` (stereo not given)?
HCV NS3h FP: 17; Cy5 interf NS3h: 1.1

What do the screens show for `CN(C)c1ccc(NS(=O)(=O)c2ccc(F)cc2)cc1`?
HCV NS3h FP: 7; Cy5 interf NS3h: 0.97

What do the screens show for `CCC1(C)Cc2c(sc3[nH]c(=S)n(-c4ccccc4)c(=O)c23)CO1` (stereo not given)?
HCV NS3h FP: -5; Cy5 interf NS3h: 1

How did Cn1c(-c2ccc(C=O)o2)nc2c3ccccc3c3ccccc3c21 do in these assays?
HCV NS3h FP: 10; Cy5 interf NS3h: 0.99

From PubChem
